According to PubChem BioAssay AID1159580 (chemical genetic matrix, 2015):
Where “and” joins values, the source holds several entries; their conditions need not be identical. Equal values may be shown once. About 2,000 (36%) of roughly 5,500 compounds were called active. Inconclusive results (about 18%) are left out. Rule as the data show it: active = normalized growth mostly below about 0.91 (no sharp cut-off); inconclusive = no clear call, values can overlap the other calls; inactive = mostly above about 0.92. The list shows a part of the results.

Experiment: chemical genetic growth profiling, strain panel (AID 1159580);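 also: tested at 20 µM; growth read once vehicle control cultures reached saturation at 30 °C; 1 = growth at the plate median or of vehicle wells; lower values mean less growth of the strain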
Conditions: S. cerevisiae deletion strains, growth OD
[1] = locus YAL040C, strain CLN3, hits give low values
[2] = locus YCL061C, strain MRC1 (second series), hits give low values
[3] = locus YER002W, strain NOP16, hits give low values
[4] = locus YJR075W, strain HOC1, hits give low values
[5] = locus YMR263W, strain SAP30, hits give low values
[6] = locus YNL153C, strain GIM3, hits give low values
[7] = locus YNL175C, strain NOP13, hits give low values
[8] = locus YNL197C, strain WHI3, hits give low values
[9] = locus YNL224C, strain SQS1, hits give low values
[10] = locus YOR083W, strain WHI5 (second series), hits give low values
[11] = locus YPL241C, strain CIN2, hits give low values

Measured: normalized growth

N[C@@H](CC(=O)O)C(=O)O
inactive: locus YAL013W, strain DEP1, hits give low values 1.01 | [1] 1.09 | [2] 1.01 | [3] 1.01 | [4] 1.01 | [5] 1 | [6] 1.02 | [7] 1 | [8] 1 | [9] 0.996 | [10] 0.955 | [11] 1.01

O=c1[nH]cnc2[nH]ncc12
inactive: locus YAL021C, strain ccr4, hits give low values 1.01 | locus YAL026C, strain drs2, hits give low values 1 | locus YAL030W, strain snc1, hits give low values 0.985 | [1] 1.01 | locus YBL061C, strain skt5, hits give low values 1 | locus YBR009C, strain hhf1, hits give low values 1 | locus YBR021W, strain FUR4, hits give low values 1.01 | locus YBR023C, strain chs3, hits give low values 1 | locus YBR171W, strain sec66, hits give low values 1.01 | locus YBR229C, strain ROT2, hits give low values 1.01 | locus YBR231C, strain swc5, hits give low values 1.02 | locus YBR279W, strain paf1, hits give low values 1 | locus YCL011C, strain gbp2, hits give low values 1.01 | locus YCL016C, strain dcc1, hits give low values 1.01 | locus YCL029C, strain bik1, hits give low values 1.02 | [2] 0.996 | locus YCL069W, strain vba3, hits give low values 1.01 | locus YCR088W, strain abp1, hits give low values 0.993 | locus YDL005C, strain med2, hits give low values 0.998 | locus YDL035C, strain GPR1, hits give low values 0.997 | locus YDL040C, strain nat1, hits give low values 0.988 | locus YDL074C, strain BRE1, hits give low values 0.996 | locus YDL101C, strain DUN1, hits give low values 1.01 | locus YDL134C, strain PPH21, hits give low values 0.993 | locus YDL185W, strain tfp1, hits give low values 1.02 | locus YDL192W, strain arf1, hits give low values 1.01 | locus YDR001C, strain nth1, hits give low values 0.992 | locus YDR069C, strain doa4, hits give low values 1.04 | locus YDR101C, strain arx1, hits give low values 1 | locus YDR137W, strain rgp1, hits give low values 0.993 | locus YDR159W, strain sac3, hits give low values 1.02 | locus YDR162C, strain NBP2, hits give low values 1.01 | locus YDR195W, strain ref2 0.958 | locus YDR297W, strain sur2, hits give low values 1 | locus YDR318W, strain mcm21, hits give low values 1.01 | locus YDR334W, strain swr1, hits give low values 1.03 | locus YDR335W, strain msn5, hits give low values 1.01 | locus YDR388W, hits give low values 1.02 | locus YDR392W, strain spt3, hits give low values 0.966 | locus YDR502C, strain sam2, hits give low values 1.01 | locus YEL003W, strain gim4, hits give low values 1.01 | locus YEL037C, strain rad23, hits give low values 1.01 | locus YEL061C, strain CIN8 (second series), hits give low values 1.02 | locus YEL061C, strain CIN8, hits give low values 1 | [3] 1 | locus YER015W, strain faa2, hits give low values 1.01 | locus YER016W, strain bim1, hits give low values 0.97 | locus YER110C, hits give low values 1.03 | locus YER111C, strain swi4, hits give low values 1 | locus YER155C, strain BEM2 (second series), hits give low values 1.01 | locus YER155C, strain BEM2, hits give low values 1.01 | locus YER167W, strain BCK2, hits give low values 0.999 | locus YFR010W, strain ubp6, hits give low values 1.01 | locus YGL078C, strain dbp3, hits give low values 1.01 | locus YGL086W, strain mad1, hits give low values 1 | locus YGL167C, strain pmr1, hits give low values 1.01 | locus YGL173C, strain kem1, hits give low values 0.998 | locus YGL227W, strain vid30, hits give low values 1.01 | locus YGL240W, strain doc1, hits give low values 1.04 | locus YGL248W, strain PDE1, hits give low values 1.01 | locus YGL253W, strain hxk2, hits give low values 0.995 | locus YGR135W, strain pre9, hits give low values 1.01 | locus YGR252W, strain gcn5, hits give low values 0.989 | locus YHR013C, strain ard1, hits give low values 0.968 | locus YHR027C, strain rpn1, hits give low values 1 | locus YHR030C, strain SLT2, hits give low values 1.01 and 0.983 | locus YHR079C, strain IRE1 (second series), hits give low values 1.02 | locus YHR079C, strain IRE1, hits give low values 1.04 | locus YHR094C, strain hxt1, hits give low values 1.03 | locus YHR129C, strain ARP1, hits give low values 1 | locus YHR142W, strain chs7, hits give low values 0.998 | locus YHR200W, strain rpn10, hits give low values 1.03 | locus YIL066C, strain RNR3, hits give low values 1.01 | locus YIL073C, strain SPO22, hits give low values 1.04 | locus YIL125W, strain kgd1, hits give low values 1.02 | locus YIR030C, strain dcg1, hits give low values 1.01 | locus YJL092W, strain hpr5, hits give low values 1.01 | locus YJL095W, strain BCK1 (second series), hits give low values 1.01 | locus YJL095W, strain BCK1, hits give low values 1.02 and 1.03 | locus YJL115W, strain asf1, hits give low values 1.02 | locus YJL129C, strain trk1, hits give low values 1.01 | locus YJL134W, strain LCB3, hits give low values 0.999 | locus YJL154C, strain vps35, hits give low values 1.01 | locus YJL164C, strain tpk1, hits give low values 0.981 | locus YJL166W, strain qcr8, hits give low values 1.02 | locus YJL168C, strain set2, hits give low values 1.02 | locus YJL187C, strain SWE1 (second series), hits give low values 1.02 | locus YJL187C, strain SWE1, hits give low values 1.01 | locus YJR043C, strain POL32, hits give low values 0.988 | locus YJR066W, strain TOR1, hits give low values 0.974 | [4] 1.01 | locus YKL009W, strain mrt4, hits give low values 1.02 | locus YKL068W, hits give low values 1.01 | locus YKL085W, strain MDH1 (second series), hits give low values 1 | locus YKL085W, strain MDH1, hits give low values 1 | locus YKL160W, strain elf1, hits give low values 1 | locus YKR001C, strain vps1, hits give low values 1.01 | locus YKR026C, strain gcn3, hits give low values 1.06 | locus YKR091W, strain srl3, hits give low values 0.999 | locus YLL001W, strain dnm1, hits give low values 1.01 | locus YLL026W, hits give low values 1 | locus YLL041C, strain sdh2, hits give low values 0.987 | locus YLR027C, strain aat2, hits give low values 1.01 | locus YLR039C, strain RIC1, hits give low values 1 | locus YLR058C, strain SHM2, hits give low values 1.01 | locus YLR102C, strain apc9, hits give low values 1.02 | locus YLR113W, strain HOG1, hits give low values 1.02 | locus YLR221C, strain rsa3, hits give low values 1.01 | locus YLR258W, strain gsy2, hits give low values 1 | locus YLR262C, strain YPT6 (second series), hits give low values 1 | locus YLR262C, strain YPT6, hits give low values 1.04 | locus YLR268W, strain sec22, hits give low values 1.02 | locus YLR320W, strain mms22, hits give low values 0.992 | locus YLR330W, strain CHS5, hits give low values 1 | locus YLR342W, strain FKS1 (second series), hits give low values 0.982 | locus YLR342W, strain FKS1, hits give low values 1.02 | locus YLR357W, strain rsc2, hits give low values 0.998 | locus YLR370C, strain arc18, hits give low values 1.01 | locus YLR371W, strain rom2, hits give low values 1.01 | locus YLR384C, strain iki3, hits give low values 1 | locus YLR418C, strain cdc73, hits give low values 1.01 | locus YML016C, strain PPZ1, hits give low values 1.01 | locus YML032C, strain rad52, hits give low values 1.01 | locus YML120C, strain ndi1, hits give low values 1.02 | locus YML124C, strain tub3, hits give low values 1.02 | locus YMR058W, strain fet3, hits give low values 1.02 | locus YMR078C, strain ctf18, hits give low values 1.02 | locus YMR125W, strain sto1, hits give low values 0.998 | locus YMR129W, hits give low values 1.01 | locus YMR205C, strain PFK2, hits give low values 0.998 | locus YMR223W, strain ubp8, hits give low values 1.01 | locus YMR231W, strain pep5, hits give low values 1 | [5] 0.997 | locus YMR307W, strain GAS1, hits give low values 1.02 and 1.01 | locus YNL067W, strain RPL9B, hits give low values 1.02 | locus YNL071W, strain lat1, hits give low values 1.02 | [6] 1.03 | [7] 1.01 | locus YNL183C, strain NPR1, hits give low values 0.977 | [8] 1.01 | locus YNL209W, strain ssb2, hits give low values 0.998 | [9] 0.994 | locus YNL233W, strain BNI4, hits give low values 1.01 | locus YNL248C, strain rpa49, hits give low values 1.04 | locus YNL250W, strain rad50, hits give low values 1.01 | locus YNL271C, strain bni1, hits give low values 1.02 | locus YNL298W, strain CLA4, hits give low values 1.01 | locus YNL307C, strain MCK1, hits give low values 1.03 | locus YNL322C, strain KRE1 (second series), hits give low values 0.993 | locus YNL322C, strain KRE1, hits give low values 1.01 | locus YNR049C, strain mso1, hits give low values 1.02 | locus YNR052C, strain pop2, hits give low values 1.02 | locus YOL006C, strain TOP1, hits give low values 1.05 | locus YOL012C, strain htz1 0.934 | locus YOL147C, strain pex11, hits give low values 1.01 | locus YOR001W, strain rrp6, hits give low values 1.05 | locus YOR061W, strain CKA2, hits give low values 1.01 | locus YOR069W, strain VPS5, hits give low values 1 | locus YOR070C, strain gyp1, hits give low values 0.996 | locus YOR080W, strain dia2, hits give low values 1.02 | [10] 1.04 | locus YOR083W, strain WHI5, hits give low values 1.05 | locus YOR106W, strain vam3, hits give low values 1.03 | locus YOR136W, strain idh2, hits give low values 1.02 | locus YOR144C, strain elg1, hits give low values 1.01 | locus YOR184W, strain ser1, hits give low values 1.01 | locus YOR231W, strain MKK1, hits give low values 1.03 | locus YOR265W, strain rbl2, hits give low values 1.01 | locus YOR270C, strain vph1, hits give low values 1.08 | locus YOR290C, strain snf2, hits give low values 0.993 | locus YOR316C, strain cot1, hits give low values 1.01 | locus YPL051W, strain arl3, hits give low values 1.01 | locus YPL078C, strain atp4, hits give low values 1.03 | locus YPL106C, strain sse1, hits give low values 1.01 | locus YPL240C, strain hsp82, hits give low values 1 | [11] 1 | locus YPL256C, strain CLN2, hits give low values 1 | locus YPR119W, strain clb2, hits give low values 1.02 | locus YPR141C, strain kar3, hits give low values 1.03 | locus YPR163C, strain tif3, hits give low values 1.03 | locus YPR167C, strain met16, hits give low values 1.02 | strain wtn01, hits give low values 1
